The record followed here is PubChem BioAssay (EPA / NIEHS).

Results filed as inconclusive are left out. Activity calls are given as the source filed them. How the source made its calls: active means hit-call score of the fitted dose curve at least 0.9, where 1 is the maximum; inconclusive means response in the unintended direction; inactive means score below 0.9.

Test [1] has as its target Tyrosine-protein phosphatase non-receptor type 12 (Homo sapiens) (UniProt Q05209). Description: NVS_ENZ_hPTPN12: NovaScreen (NVS) Enzymatic Assay for human Protein Tyrosine Phosphatase Non-receptor Type 12 (PTPN12) (AID 2283204). The method, boiled down:
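Single-concentration duplicates (25 uM) preceded singleton concentration-response up to 50 uM for chemicals passing threshold. Cell-free recombinant PTPN12 activity was read 1.33 h after dosing via fluorescence after mobility-shift separation; loss of signal versus DMSO.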

The target in test [2] is Tyrosine-protein phosphatase non-receptor type 13 (Homo sapiens) (UniProt Q12923). Description: NVS_ENZ_hPTPN13: NovaScreen (NVS) Enzymatic Assay for human Protein Tyrosine Phosphatase Non-receptor Type 13 (PTPN13) (AID 2283205). The method, boiled down: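 Screened first at a single 25 uM in duplicate; compounds passing the threshold (e.g. 30% inhibition) were rerun in concentration series, top 50 uM. Recombinant enzyme, fluorescent substrate, mobility-shift separation, 0.5 h read. Data fitted as inhibition relative to DMSO.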

Test [3] has as its target Tyrosine-protein phosphatase non-receptor type 14 (Homo sapiens) (UniProt Q15678). Briefly: NVS_ENZ_hPTPN14: NovaScreen (NVS) Enzymatic Assay for human Protein Tyrosine Phosphatase Non-receptor Type 14 (PTPN14) (AID 2283206). In a few lines:
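Fluorescent substrate turnover by recombinant human PTPN14 was measured 0.5 h after compound addition, with substrate and product separated by mobility shift. Single-point screening at 25 uM, then concentration-response up to 50 uM for chemicals meeting threshold (e.g., 30% inhibition).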

Test [4] deals with human Protein Tyrosine Phosphatase Receptor Type F (PTPRF), PTPRF (gene 5792) (UniProt P10586). Briefly: NVS_ENZ_hPTPRF: NovaScreen (NVS) Enzymatic Assay for human Protein Tyrosine Phosphatase Receptor Type F (PTPRF) (AID 2283213). In a few lines:
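Cell-free fluorescence enzyme assay with recombinant protein and substrate; product separated by electrophoretic mobility shift. Read 1 h after dosing, single 25 uM duplicate screen, then concentration-response up to 50 uM; loss of signal vs DMSO.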

For test [5], the target named is human Protein Tyrosine Phosphatase Non-receptor Type 9 (PTPN9), PTPN9 (gene 5780) (UniProt P43378). Briefly: NVS_ENZ_hPTPN9: NovaScreen (NVS) Enzymatic Assay for human Protein Tyrosine Phosphatase Non-receptor Type 9 (PTPN9) (AID 2283209). In a few lines:
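Sf9-expressed enzyme in a cell-free assay, fluorescence read 1.33 h after dosing with mobility-shift separation of substrate and product. Tested at 25 uM in duplicate, then up to 50 uM; signal loss versus DMSO.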

Test [6] deals with human Protein Tyrosine Phosphatase Receptor Type B (PTPRB), PTPRB (gene 5787) (UniProt P23467). Briefly: NVS_ENZ_hPTPRB: NovaScreen (NVS) Enzymatic Assay for human Protein Tyrosine Phosphatase Receptor Type B (PTPRB) (AID 2283211). The method, boiled down:
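Recombinant human PTPRB with a fluorescent substrate, product separated by electrophoretic mobility shift; read 1 h after dosing. Primary screen in duplicate at 25 uM; actives then retested in concentration series; loss of signal versus DMSO.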

Sequence of human Protein Tyrosine Phosphatase Non-receptor Type 9 (PTPN9), PTPN9 (gene 5780) (P43378 whole entry, looked up): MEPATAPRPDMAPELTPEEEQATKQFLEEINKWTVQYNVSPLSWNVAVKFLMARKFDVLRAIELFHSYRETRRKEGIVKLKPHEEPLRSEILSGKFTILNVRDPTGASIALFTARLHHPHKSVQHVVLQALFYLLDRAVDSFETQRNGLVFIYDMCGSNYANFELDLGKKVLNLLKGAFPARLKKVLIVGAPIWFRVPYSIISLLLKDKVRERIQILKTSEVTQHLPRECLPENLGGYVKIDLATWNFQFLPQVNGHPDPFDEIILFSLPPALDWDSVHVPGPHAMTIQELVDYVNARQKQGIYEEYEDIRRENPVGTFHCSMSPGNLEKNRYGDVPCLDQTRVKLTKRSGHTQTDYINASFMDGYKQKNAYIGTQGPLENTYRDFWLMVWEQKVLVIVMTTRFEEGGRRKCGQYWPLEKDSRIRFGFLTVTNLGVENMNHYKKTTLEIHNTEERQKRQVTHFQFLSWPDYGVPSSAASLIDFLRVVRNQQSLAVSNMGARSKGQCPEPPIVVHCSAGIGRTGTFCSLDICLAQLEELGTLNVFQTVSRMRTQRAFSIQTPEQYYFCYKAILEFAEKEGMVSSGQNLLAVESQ
Sequence of Tyrosine-protein phosphatase non-receptor type 13 (Homo sapiens) (Q12923 whole entry, looked up): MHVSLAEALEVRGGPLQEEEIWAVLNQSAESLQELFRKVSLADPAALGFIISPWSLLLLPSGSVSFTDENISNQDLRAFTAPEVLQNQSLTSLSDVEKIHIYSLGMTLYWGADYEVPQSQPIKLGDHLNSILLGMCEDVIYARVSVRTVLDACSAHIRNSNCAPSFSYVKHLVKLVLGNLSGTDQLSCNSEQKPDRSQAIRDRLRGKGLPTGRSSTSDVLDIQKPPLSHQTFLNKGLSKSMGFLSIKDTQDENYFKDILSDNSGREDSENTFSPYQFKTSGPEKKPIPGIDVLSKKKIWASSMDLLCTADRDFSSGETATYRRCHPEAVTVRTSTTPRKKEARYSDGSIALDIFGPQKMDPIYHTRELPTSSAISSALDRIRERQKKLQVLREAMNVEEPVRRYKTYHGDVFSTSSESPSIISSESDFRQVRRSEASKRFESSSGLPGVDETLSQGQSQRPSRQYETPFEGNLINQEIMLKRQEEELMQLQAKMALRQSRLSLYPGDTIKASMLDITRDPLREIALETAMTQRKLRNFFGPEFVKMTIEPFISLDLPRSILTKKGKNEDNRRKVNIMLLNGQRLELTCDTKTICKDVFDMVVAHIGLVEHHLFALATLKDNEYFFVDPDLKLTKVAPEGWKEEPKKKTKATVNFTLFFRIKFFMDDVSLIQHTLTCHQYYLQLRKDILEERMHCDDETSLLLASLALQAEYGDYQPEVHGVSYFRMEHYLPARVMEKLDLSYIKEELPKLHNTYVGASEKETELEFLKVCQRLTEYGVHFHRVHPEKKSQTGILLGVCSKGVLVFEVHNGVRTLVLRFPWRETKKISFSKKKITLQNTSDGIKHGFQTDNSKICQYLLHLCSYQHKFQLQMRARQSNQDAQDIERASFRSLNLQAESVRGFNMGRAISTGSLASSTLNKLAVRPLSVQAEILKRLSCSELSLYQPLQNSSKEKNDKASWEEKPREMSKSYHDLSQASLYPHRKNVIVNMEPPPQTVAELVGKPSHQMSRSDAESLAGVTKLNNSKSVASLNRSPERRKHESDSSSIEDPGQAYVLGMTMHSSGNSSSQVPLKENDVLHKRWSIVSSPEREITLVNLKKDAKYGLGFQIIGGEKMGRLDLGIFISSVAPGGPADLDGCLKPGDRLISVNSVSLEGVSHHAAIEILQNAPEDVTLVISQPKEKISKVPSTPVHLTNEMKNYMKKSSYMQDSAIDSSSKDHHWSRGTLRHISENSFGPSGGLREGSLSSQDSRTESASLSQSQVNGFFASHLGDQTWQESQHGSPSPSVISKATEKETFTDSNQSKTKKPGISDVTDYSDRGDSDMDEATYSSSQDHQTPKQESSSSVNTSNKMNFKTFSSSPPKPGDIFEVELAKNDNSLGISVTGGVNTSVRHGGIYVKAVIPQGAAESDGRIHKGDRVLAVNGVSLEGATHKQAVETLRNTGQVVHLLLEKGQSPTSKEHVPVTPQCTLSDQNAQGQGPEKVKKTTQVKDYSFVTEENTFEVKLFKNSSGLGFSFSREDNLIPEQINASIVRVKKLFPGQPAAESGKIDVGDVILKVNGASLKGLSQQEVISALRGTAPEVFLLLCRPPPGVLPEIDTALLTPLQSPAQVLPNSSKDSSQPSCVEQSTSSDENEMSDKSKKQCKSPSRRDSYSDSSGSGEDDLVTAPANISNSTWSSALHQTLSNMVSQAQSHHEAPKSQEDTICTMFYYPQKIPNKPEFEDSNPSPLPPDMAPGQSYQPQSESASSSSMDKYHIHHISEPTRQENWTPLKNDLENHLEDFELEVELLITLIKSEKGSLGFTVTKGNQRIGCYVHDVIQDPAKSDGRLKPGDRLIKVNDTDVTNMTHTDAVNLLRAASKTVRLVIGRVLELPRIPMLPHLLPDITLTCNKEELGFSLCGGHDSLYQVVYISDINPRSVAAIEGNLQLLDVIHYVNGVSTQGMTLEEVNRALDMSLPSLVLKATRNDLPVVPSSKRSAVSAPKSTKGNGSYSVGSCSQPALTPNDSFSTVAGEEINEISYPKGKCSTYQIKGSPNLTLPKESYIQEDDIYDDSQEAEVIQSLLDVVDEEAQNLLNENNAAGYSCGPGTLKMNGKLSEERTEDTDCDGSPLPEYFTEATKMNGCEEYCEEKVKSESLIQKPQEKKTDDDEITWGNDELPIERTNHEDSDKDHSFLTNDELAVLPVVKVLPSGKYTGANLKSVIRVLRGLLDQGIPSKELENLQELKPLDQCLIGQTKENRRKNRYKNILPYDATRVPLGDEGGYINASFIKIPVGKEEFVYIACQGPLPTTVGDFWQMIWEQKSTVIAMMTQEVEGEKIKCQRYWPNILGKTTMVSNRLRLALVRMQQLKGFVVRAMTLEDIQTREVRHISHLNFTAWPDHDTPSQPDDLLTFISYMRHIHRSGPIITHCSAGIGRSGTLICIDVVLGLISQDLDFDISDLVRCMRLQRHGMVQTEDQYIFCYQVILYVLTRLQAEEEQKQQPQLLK
Sequence of Tyrosine-protein phosphatase non-receptor type 14 (Homo sapiens) (Q15678 whole entry, looked up): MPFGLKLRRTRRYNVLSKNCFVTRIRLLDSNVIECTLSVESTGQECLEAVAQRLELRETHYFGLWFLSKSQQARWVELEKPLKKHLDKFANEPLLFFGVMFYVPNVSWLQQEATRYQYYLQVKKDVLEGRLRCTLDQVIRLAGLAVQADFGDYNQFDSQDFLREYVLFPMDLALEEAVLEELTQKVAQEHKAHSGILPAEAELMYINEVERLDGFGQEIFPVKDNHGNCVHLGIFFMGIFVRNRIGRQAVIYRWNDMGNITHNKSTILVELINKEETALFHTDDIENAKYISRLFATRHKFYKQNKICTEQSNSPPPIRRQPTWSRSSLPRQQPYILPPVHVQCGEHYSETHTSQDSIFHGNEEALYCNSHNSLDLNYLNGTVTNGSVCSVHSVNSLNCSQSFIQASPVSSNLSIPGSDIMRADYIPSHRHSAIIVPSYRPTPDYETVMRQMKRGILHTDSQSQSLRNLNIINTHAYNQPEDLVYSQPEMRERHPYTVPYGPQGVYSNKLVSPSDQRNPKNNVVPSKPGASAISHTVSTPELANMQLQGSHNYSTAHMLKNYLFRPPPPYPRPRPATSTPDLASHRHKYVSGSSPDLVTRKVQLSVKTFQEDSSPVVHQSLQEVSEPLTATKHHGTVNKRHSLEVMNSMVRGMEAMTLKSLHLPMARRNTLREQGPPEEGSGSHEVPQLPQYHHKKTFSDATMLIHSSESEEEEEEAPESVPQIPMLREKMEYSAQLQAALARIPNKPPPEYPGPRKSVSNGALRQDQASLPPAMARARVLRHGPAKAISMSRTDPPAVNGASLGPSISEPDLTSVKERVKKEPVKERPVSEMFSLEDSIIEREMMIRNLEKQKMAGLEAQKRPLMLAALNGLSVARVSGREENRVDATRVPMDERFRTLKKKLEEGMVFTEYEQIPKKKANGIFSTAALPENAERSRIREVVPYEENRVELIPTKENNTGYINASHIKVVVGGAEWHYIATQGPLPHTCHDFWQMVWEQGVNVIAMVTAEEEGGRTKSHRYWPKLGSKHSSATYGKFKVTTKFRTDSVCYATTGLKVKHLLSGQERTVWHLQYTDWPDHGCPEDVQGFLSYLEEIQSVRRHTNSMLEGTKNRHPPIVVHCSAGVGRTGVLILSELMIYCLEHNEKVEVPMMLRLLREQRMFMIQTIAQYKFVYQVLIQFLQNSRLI
Sequence of Tyrosine-protein phosphatase non-receptor type 12 (Homo sapiens) (Q05209 whole entry, looked up): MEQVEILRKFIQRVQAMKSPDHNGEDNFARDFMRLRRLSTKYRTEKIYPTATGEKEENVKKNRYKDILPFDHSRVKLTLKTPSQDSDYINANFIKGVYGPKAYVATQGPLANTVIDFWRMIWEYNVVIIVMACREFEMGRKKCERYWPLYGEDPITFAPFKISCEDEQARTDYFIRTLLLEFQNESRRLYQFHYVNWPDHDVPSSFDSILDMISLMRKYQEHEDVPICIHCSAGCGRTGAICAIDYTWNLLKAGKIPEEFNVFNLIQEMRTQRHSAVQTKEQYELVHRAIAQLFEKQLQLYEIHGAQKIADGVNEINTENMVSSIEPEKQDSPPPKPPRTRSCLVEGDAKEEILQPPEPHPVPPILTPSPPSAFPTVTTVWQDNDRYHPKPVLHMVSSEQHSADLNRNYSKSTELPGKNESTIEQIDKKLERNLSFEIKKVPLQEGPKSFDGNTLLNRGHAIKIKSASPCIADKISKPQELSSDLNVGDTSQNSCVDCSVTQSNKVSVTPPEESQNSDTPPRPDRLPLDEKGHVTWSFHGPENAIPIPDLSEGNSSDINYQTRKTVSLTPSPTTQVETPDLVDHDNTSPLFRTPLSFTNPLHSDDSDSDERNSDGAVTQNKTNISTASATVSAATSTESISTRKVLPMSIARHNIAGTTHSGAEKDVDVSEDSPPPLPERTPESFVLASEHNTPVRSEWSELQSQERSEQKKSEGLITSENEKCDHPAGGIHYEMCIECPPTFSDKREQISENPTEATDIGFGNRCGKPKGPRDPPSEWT

As for `O=C(NS(=O)(=O)/C=C/c1cccs1)c1ccc(F)cc1Br`, the result in test [1] was inactive.

For the compound `COc1ccc(OC(F)(F)F)cc1CN[C@H]1CCCN[C@H]1c1ccccc1`, the compound was classed as inactive in test [2], in test [3] and in test [4]. `CCCCOC(=O)CCCCC(=O)OCCCC`: the outcome in test [2] was inactive.

As for `CC(C)NCC(O)c1ccc(O)c(O)c1` (stereo not given), in test [3], the compound was called inactive. In the case of `O=C(Oc1ccccc1)c1cccc(C(=O)Oc2ccccc2)c1`, the outcome in test [5] was inactive. The same measure, in the same setting: the value for `O=C(O)CC(O)(CC(=O)O)C(=O)O` was “inactive”.

As to `CCCCC(CC)CO` (stereo not given), in test [6], the compound was called inactive. Turning to `CN(C)C(=O)NC1(c2ccccc2)CCN(CCC[C@]2(c3ccc(Cl)c(Cl)c3)CCCN(C(=O)c3ccccc3)C2)CC1`, in test [4], the outcome was inactive.
